# Assay outcomes deposited in PubChem by Pan Lab, Icahn School of Medicine at Mount Sinai.
# This excerpt belongs to a sample that is enriched for hits.
# RBX1-CUL1 inh: blocks human RBX1-Cullin-1 di-ubiquitin formation | P62877+Q13616 | in vitro K48 di-Ub FRET, acceptor:donor ratio, 45 min | inhibition, % at 10 µM | 140,000 tested, 0.6% active; in the data active = inhibition above about 25%
# * hit, by the source's call.
SMILES,RBX1-CUL1 inh
COC(=O)CCC(=O)Nc1ccc(N(C)C(C)=O)cc1,-7
Fc1ccc(-c2n[nH]c(=S)n2-c2ccccc2)cc1,36*
CCOC(=O)C1=C(C)OC(=N)C(C#N)C1c1cccnc1 (centres undefined),7
Cc1nc(N2CCCCCCC2)ncc1C(C)NC(=O)c1ccc(=O)n(C)n1 (centres undefined),-5
Cc1cccc(C2=NN3C(=N)/C(=C\c4ccc([N+](=O)[O-])o4)C(=O)N=C3S2)c1,106*
CN1C(=O)C=C(c2ccccc2)CC1=O,99*
CCOC(=O)c1c(C)sc(-c2c(-c3ccccc3)[nH]c3[nH]c(=O)[nH]c(=O)c23)c1O,-1
COc1ccc(CC(=O)Nc2nc3c(s2)CCCC3)cc1,2
Cc1cc([N+](=O)[O-])ccc1N1C(=O)c2cc([N+](=O)[O-])cc3cc([N+](=O)[O-])cc(c23)C1=O,10
CCSc1nnc(NC(=O)c2cc(-c3ccc(C)o3)nc3ccccc23)s1,81*
Cc1ccc(-c2ccccc2)n1-c1ccc(Cl)c(C(=O)O)c1,1
CCOc1ccc(Br)cc1C(=O)NC(C)CC (centres undefined),1
O=C(CSc1nc2scc(-c3ccco3)c2c(=O)n1-c1ccccc1)c1ccc(F)cc1,97*
Cc1ccc(OCCCOc2ccccc2/C=C2\C(=O)NN(c3ccccc3)C2=O)cc1,36*
CC(C)CN1N=C(C(C)(C)C)Cn2c1nc1c2c(=O)n(C)c(=O)n1C,-9
COc1ccccc1/C=C\C(=O)c1c(-c2ccccc2)c2cc(Cl)ccc2[nH]c1=O,-3
CCOC(=O)c1cc(-c2ccc(/C=C3/C(=O)ON=C3C)o2)ccc1Cl,-2
CC(C)(C)c1ccc(CN2CCN(c3ccnc4cc(Cl)ccc34)CC2)cc1,1
Cc1ccc(C(=O)Nc2cccc(C(=O)O)c2)cc1S(=O)(=O)N1CCCC1,5
CC1=NN(c2ccc(F)cc2)C(=O)C1C=Nc1cccc2ccccc12 (centres undefined),-8
Cc1ccc(/C=C\c2ccc3ccccc3c2)cc1,-6
COc1ccc(-c2cc(=O)n(-c3ccccc3)[nH]2)cc1OC,1
COc1cc(CN2CCCC2)ccc1OCC(O)CN1CCCCCCC1 (centres undefined),1
CN(C)c1ccc(/C=C/C2=NC(=O)NC(=O)C2)cc1,-16
O=C(CN1CCN(c2cc(Cl)cc3ncccc23)CC1)c1ccc(O)c(O)c1,84*
SMILES,RBX1-CUL1 inh
CC1=C(SCc2ccccc2)C(=O)c2ccccc2C1=O,37*
OCCN1CCN(c2nc(NCC3CCCO3)c3ccccc3n2)CC1 (centres undefined),0
COc1nc(Cl)cn(-c2ccc(C)cc2)c1=O,3
CN(Cc1ccc2nccnc2c1)C(=O)CC1(c2ccc(-c3ccccc3)cc2)CC(=O)N(C)C1=O (centres undefined),12
Cc1cc(Cl)ccc1NC(=O)CN1CCC(C)CC1,1
C/C=C(\C)CNC1CC(C)(C)Cc2nc(N3CCC(O)CC3)ncc21 (centres undefined),-5
COC(=O)NNc1ccnc2cc(Cl)ccc12,1
CCOc1cc(-c2ccc3c(c2)OCO3)cc(=Nc2cccc(OC)c2)c2c(C)oc(C)c12,0
CC(C)(C)c1ccc(/C=C/c2[nH]c(=O)[nH]c(=O)c2[N+](=O)[O-])cc1,99*
O=C(O)C1C2C=CC(C2)C1C(=O)NCCC(c1ccccc1)c1ccccc1 (centres undefined),16
c1cnc(N2CCC(C3CCN(CCCn4cccn4)C3)CC2)nc1 (centres undefined),-3
COc1ccc(CC(=O)NCc2nc(-c3ccc(NC(=O)Cc4ccccc4)cc3)oc2C)cc1,5
COc1ccc(NC(=O)c2cccc(NC(=O)C(C)C)c2)cc1,-7
C1=C(c2ccccc2)N2C(=NN=C(c3ccccc3)C2c2ccccc2)S1 (centres undefined),41*
CC(C)(C)C(=O)N1CCN(c2ccnc3cc(Cl)ccc23)CC1,7
CCCN1C(=O)/C(=C\c2cccn2-c2cccc(C(F)(F)F)c2)C(=O)N(c2ccccc2)C1=S,5
CC(C)c1n[nH]c2c1CN(C(=O)CCc1nc(-c3ccco3)no1)CC2,4
CCCCNC(=O)c1ccc(CN2CCCC2)cc1,6
COc1ccc(/C=C(/S)C(=O)O)cc1,89*
CCCCN1N=C(C)Cn2c1nc1c2c(=O)n(CC)c(=O)n1C,1
CN(C)c1nc(Oc2ccc(=O)[nH]n2)nc(N(C)C)n1,7
Cc1ccc(-n2c(-c3ccccc3)cc(-c3ccccc3)nc2=O)cc1,-10
CCCN1C(=O)/C(=C\c2ccco2)C(=O)N(c2ccccc2)C1=S,-5
Cc1ccc(C2=CSC3=NN=C(c4ccccc4)C(c4ccccc4)N23)cc1 (centres undefined),2
COCCN1C(=O)/C(=C/c2ccccc2OCc2cccc(C(=O)O)c2)SC1=Nc1ccccc1,68*
O=C(NCc1ccc(Cl)cc1)C1CCN(C(=O)c2ccccc2F)CC1,2
COc1ccc(/C=N/NC(=O)CSc2nc3ccccc3s2)cc1,-3
